In test [1] the target is Lysosomal acid glucosylceramidase (Homo sapiens) (UniProt P04062). Put plainly: Glucocerebrosidase-p2 (AID 348; in the data active means potency below about 10 µM; further: potency means the concentration at half of the fitted maximal effect). The settings on record: purified GBA, blue fluorogenic substrate, 40 min. The method, boiled down:
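Normal human glucocerebrosidase (0.2 nM) with blue fluorogenic substrate (80 uM final) in citrate/phosphate pH 5.9 with 10mM sodium taurocholate, 0.01% tween-20; 40 min RT, NaOH/glycine stop; fluorescence Ex 365/Em 440; AC50 from a titration from 0.6 nM upwards.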

The target in test [2] is Cytochrome P450 1A2 (Homo sapiens) (UniProt P05177). Put plainly: p450-cyp1a2 (AID 410; calls by dose curve; further: potency means the concentration at half of the fitted maximal effect;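 on activity change, negative = inhibition: -100% = full effect of reference inhibitor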). The settings on record: recombinant CYP1A2, luciferin-ME demethylation, luminescence; series mostly up to 57 µM. The method, boiled down:
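Read-out is luminescence from luciferin produced by CYP1A2 demethylation of Luciferin-ME (100uM, at Km). Detection reagent stopped the 60 min NADPH-dependent reaction; signals were normalized to 57 uM furafylline.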

A short description of test [3]: NFAT Signaling Pathway (AID 444; active means well fitted curve in either direction with a large enough effect, not every such curve was filed as active;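 further: carbachol stimulus at about its EC50 of 1 µM final; on the % scale 0 is the no-effect control and ±100 the full control effect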). Conditions: Jurkat NFAT-bla M1, carbachol, beta-lactamase ratio, 5 h; at 7.69 µM (top of the series) unless noted. The method, boiled down:
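Read-out: CCF4 FRET ratio (460 nm/530 nm) after 1 h RT dye loading, used for %activity and AC50 from titration series. Cells: Jurkat NFAT-β-lactamase/M1 line, treated with compound plus 1 uM carbachol for 5 h, 37 °C.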

The target in test [4] is Glucocorticoid receptor (Homo sapiens) (UniProt P04150). Put plainly: GR-GFP Redistribution (AID 450;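 active means compounds whose dose series gives a full or clear partial fitted curve of increased nuclear translocation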; further: potency means the concentration at half of the fitted maximal effect). The settings on record: U2OS GR-GFP nuclear translocation, laser cytometry, 2 h.
The target is the same in test [5]. Put plainly: GR-EFC Redistribution (AID 451; calls by dose curve; further: potency means the concentration at half of the fitted maximal effect). The settings on record: CHO-K1 GR-EFC translocation, beta-gal luminescence, 2 h. In short, it runs like this: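 Translocation of GR-ED fusion to nuclear EA restores b-gal, read by luminescence after 1 h room-temperature detection. Engineered CHO-K1 biosensor cells, 1,000/well, exposed 2 h at 37 C to titrations up to 46 uM final.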

Test [6] addresses Cytochrome P450 3A4 (Homo sapiens) (UniProt P08684). Put plainly: qHTS Assay for Inhibitors and Substrates of Cytochrome P450 3A4 (AID 884). Further: potency means the concentration at half of the fitted maximal effect; nearly all actives have a fitted effect of over 50% in size. Conditions: recombinant CYP3A4, Luciferin-PPXE luminescence; series mostly up to 57.1 µM. The method, boiled down: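 Luminescent readout of luciferin produced by CYP3A4 (20 nM) dealkylation of Luciferin-PPXE, 25 uM (its KM). NADPH-driven reaction ran 60 min at RT after 10 min compound preincubation; data scaled to 57 uM ketoconazole as 100% inhibition.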
(In qHTS, concentration-response curves come from the screen itself.)

For test [7] the target is unchanged. Put plainly: qHTS Assay for Activators of Cytochrome P450 3A4 (AID 885). Further: nearly all actives have a fitted effect of over 65% in size. Conditions: recombinant CYP3A4, Luciferin-PPXE luminescence, 60 min; series mostly up to 57.1 µM. In short, it runs like this:
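Using 20nM recombinant human CYP3A4 in potassium phosphate (200mM), substrate Luciferin-PPXE at 25uM, luminescent luciferin detection followed a 60-min RT NADPH reaction; data scaled to 57 uM ketoconazole.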

The nature of test [8]: qHTS Assay for Identification of Small Molecule Agonists for Hypoxia Response Element Signaling Pathway (AID 914; active means well fitted activation curve with a large enough effect in the signal ratio, with a control signal flat, not every such curve was filed as active; the % refers to the signal ratio; further: potency means the concentration at half of the fitted maximal effect). The settings on record: ME-180 HRE-bla reporter, beta-lactamase ratio, CoCl2, 17 h; activation: stronger effect = higher value. In short, it runs like this: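 Read-out: CCF4 FRET ratio of 460nm to 530nm emission (excitation 405nm) after 2.5 hours at room temperature, taken from HRE-bla ME-180 cells that had been exposed to compound and EC50 CoCl2 for 17 hours.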

Test [9] is described as follows: Primary qHTS for small molecule stabilizers of the endoplasmic reticulum resident proteome: Secreted ER Calcium Modulated Protein (SERCaMP) assay (AID 1508630). Further: on the % scale 0 is the no-effect control and ±100 the full control effect. The settings on record: SH-SY5Y GLuc-SERCaMP (Gaussia luciferase released on ER calcium loss) secretion, thapsigargin, luminescence; series mostly up to 38.4 µM. In short, it runs like this: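 The SH-SY5Y reporter protocol was run at 3 concentrations up to 38.3 uM (primary) or 11 concentrations (follow-up): 16 h compound, 100 nM thapsigargin for 4 h, then extracellular luciferase luminescence.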

Test [10] is described as follows: Stat Signaling Pathway (AID 446; active means well fitted curve in either direction with a large enough effect, not every such curve was filed as active;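 further: ME-180 cervical cancer cells given 40 pM IL-6 alongside compound; SIE-controlled beta-lactamase reporter measured as 460/530 nm FRET emission ratio; on the % scale 0 is the no-effect control and ±100 the full control effect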). Conditions: ME-180 SIE beta-lactamase reporter, IL-6 stimulated, 5 h; at 7.69 µM (top of the series) unless noted. In short, it runs like this:
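Overnight-plated ME-180 cells bearing a STAT Inducible Element beta-lactamase reporter; 5 h co-exposure to compound and 40 pM IL-6; values normalized to 300 pM IL-6 and 125 nM JAK inhibitor controls.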

The target of test [11] is Mitogen-activated protein kinase 10 (Mus musculus) (UniProt Q61831). Put plainly: JNK3 AlphaScreen Assay (AID 530; active means well fitted curve in either direction with a large enough effect, not every such curve was filed as active;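 further: kinase came from lysate of stimulated human HepG2 cells; signal reports phosphorylation of biotinylated GST-cJun 1-79 at Ser73 with 10 µM ATP; on the % scale 0 is the no-effect control and ±100 the full control effect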). Conditions: JNK3 lysate, c-Jun phosphorylation; series mostly up to 57.1 µM. In short, it runs like this:
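Kinase buffer: 20 mM Tris-HCl pH 7.6, 10 mM MgCl2, 1 mM DTT, 0.1 mM Na3VO4, 0.01% Tween-20; ATP 10 uM. Substrate biotin-GST-cJun(1-79), enzyme from activated HepG2 lysates. Detection by Ser73 phospho-antibody AlphaScreen.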
A general note: In Alpha technology, singlet oxygen from a donor bead excites a nearby acceptor bead.

The target of test [12] is Cytochrome P450 2C9 (Homo sapiens) (UniProt P11712). Put plainly: qHTS Assay for Inhibitors and Substrates of Cytochrome P450 2C9 (AID 883). Further: on the % scale 0 is the no-effect control and ±100 the full control effect; nearly all actives have a fitted effect of over 60% in size. Conditions: recombinant CYP2C9, luciferin-H luminescence, 60 min; series mostly up to 57.1 µM. In short, it runs like this:
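Inhibition of CYP2C9 is scored as loss of luminescence, with 57uM sulphaphenazole defining 100% inhibition. Substrate Luciferin-H is used at 100uM, equal to its KM; enzyme at 10nM in 25mM KPO4, 60 min at 37C with NADPH regeneration.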

Test [13] in a line: Confirmation and Secondary Assay for Modulators of Hemoglobin Beta Chain Splicing at IVS2 654 locus (AID 910).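 Further: HeLa cells stably carrying EGFP split by mutant beta-globin IVS2-654 intron; per-well total GFP intensity by laser scanning cytometry after 2-day treatment; % of control where 0% means no effect.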 The settings on record: HeLa EGFP-654 splicing reporter, GFP fluorescence, 48 h; series mostly up to 38.3 µM. In short, it runs like this: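 Readout: per-well total peak green fluorescence (488 nm ex, 500–520 nm em) from objects 5–250 µm, reflecting correct splicing of an EGFP-654 reporter. Compounds were applied for 2 days at 37 °C to overnight-plated HeLa EGFP-654 cells; controls were DMSO and 500 nM IVS2-654 PNA.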

Test [14] can be described thus: Confirmation and Secondary Assay for Modulators of Hemoglobin Beta Chain Splicing at IVS2 705 locus (AID 930).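 Further: HeLa cells stably expressing the EGFP-705 splicing reporter; GFP fluorescence per well restored by corrected splicing of the IVS2-705 intron in EGFP; % of control where 0% means no effect.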 Conditions: HeLa EGFP-705 splicing reporter, GFP fluorescence, 48 h; series mostly up to 38.3 µM. The method, boiled down:
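HeLa EGFP-705 reporter; 500 cells/well, o/n 37C 5% CO2; cpd 2 d; 488 ex/500-520 em laser scan; total peak GFP intensity/well. Ref: 500 nM […] antisense PNA.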

Test [15] addresses Ubiquitin carboxyl-terminal hydrolase 1 (Homo sapiens) (UniProt O94782). Put plainly: Inhibitors of USP1/UAF1: Pilot qHTS (AID 504865).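 Further: rhodamine fluorescence freed from ubiquitin-rhodamine substrate followed over time; top concentration of the series differs between compounds; on the % scale 0 is the no-effect control and ±100 the full control effect; nearly all actives have a fitted effect of over 35% in size.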 The settings on record: purified USP1/UAF1, Ub-rhodamine cleavage fluorescence; series mostly up to 54.9 µM. The method, boiled down: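 USP1/UAF1 complex at 1 nM preincubated 15 min at room temperature with compound, then Ub-Rho substrate added at 150 nM final. Fluorescence (480/540 nm) read kinetically in 50 mM HEPES pH 7.8, 0.5 mM EDTA, 1 mM TCEP, 0.1 mg/ml BSA, 0.01% Tween-20.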

Test [16] deals with 3',5'-cyclic-AMP phosphodiesterase 4B (Homo sapiens) (UniProt Q07343). Put plainly: qHTS Assay for Inhibitors of PDE-IV (AID 607; active means well fitted activation curve with a large enough effect in the main read-out, with a control signal flat, not every such curve was filed as active; further: % of control where 0% means no effect). Conditions: HEK293 ACTOne CNG channel cells, membrane potential fluorescence; series mostly up to 22.9 µM. The method, boiled down: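 Live HEK293 cells with a modified cyclic nucleotide-gated (CNG) channel report intracellular cAMP via membrane-potential dye fluorescence (ex 535/em 590 nm). Endogenous PDE-IV was targeted. Compounds were tested at up to 22.9 uM final; RO 20-1724 100 uM served as control.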

The target in test [17] is Cytochrome P450 2C19 (Homo sapiens) (UniProt P33261). Put plainly: qHTS Assay for Inhibitors and Substrates of Cytochrome P450 2C19 (AID 899). Further: potency means the concentration at half of the fitted maximal effect; nearly all actives have a fitted effect of over 60% in size. Conditions: recombinant CYP2C19, luciferin-H EGE luminescence; series mostly up to 57.1 µM. In short, it runs like this: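 5nM enzyme + 10uM Luciferin-H EGE (=KM), 50mM KPO4; cpd pin-transferred, 10 min 37C; NADPH regen, 60 min 37C; stopped w/ luciferin detection reagent, 20 min; luminescence. Normalized to 57uM ketoconazole (AC100).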

The target in test [18] is Cytochrome P450 2D6 (Homo sapiens) (UniProt P10635). Put plainly: qHTS Assay for Inhibitors and Substrates of Cytochrome P450 2D6 (AID 891). Further: potency means the concentration at half of the fitted maximal effect; nearly all actives have a fitted effect of over 60% in size. The settings on record: recombinant CYP2D6, luciferin-ME EGE luminescence; series mostly up to 57.1 µM. In short, it runs like this:
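Luminescent read-out of luciferin formed by 5 nM human CYP2D6 demethylating 30 uM Luciferin-ME EGE (Km level) over 60 min at room temperature after NADPH regeneration addition. Data normalized to full inhibition by 1.43 uM quinidine.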

A short description of test [19]: AP1 Signaling Pathway (AID 357; active means well fitted curve in either direction with a large enough effect, not every such curve was filed as active). The settings on record: ME-180 (cervical carcinoma) AP-1-bla reporter, EGF-induced, beta-lactamase ratio, 5 h; at 7.69 µM (top of the series) unless noted. The method, boiled down:
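A ratiometric CCF4 readout (405 nm excitation; 460 and 530 nm emission) quantified AP-1-driven beta-lactamase in ME-180 cells after 5 h with compound and EC50 EGF; AC50 values were derived for activators and inhibitors.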

A number with no mark means an inactive call. Records with an inconclusive call do not appear. Calls of active or inactive are those of the source. Unless noted, the call rests on the fitted dose curve; in most records, active means well fitted curve in the direction sought with a large enough effect; inconclusive means small, poorly fitted or top-dose-only effect, or another doubt; inactive means no such curve, though single readings can be large; an effect the other way counts as inactive or inconclusive. Bounds are passed on as bounds.

Cytochrome P450 1A2 (Homo sapiens), sequence (P05177 whole entry, looked up): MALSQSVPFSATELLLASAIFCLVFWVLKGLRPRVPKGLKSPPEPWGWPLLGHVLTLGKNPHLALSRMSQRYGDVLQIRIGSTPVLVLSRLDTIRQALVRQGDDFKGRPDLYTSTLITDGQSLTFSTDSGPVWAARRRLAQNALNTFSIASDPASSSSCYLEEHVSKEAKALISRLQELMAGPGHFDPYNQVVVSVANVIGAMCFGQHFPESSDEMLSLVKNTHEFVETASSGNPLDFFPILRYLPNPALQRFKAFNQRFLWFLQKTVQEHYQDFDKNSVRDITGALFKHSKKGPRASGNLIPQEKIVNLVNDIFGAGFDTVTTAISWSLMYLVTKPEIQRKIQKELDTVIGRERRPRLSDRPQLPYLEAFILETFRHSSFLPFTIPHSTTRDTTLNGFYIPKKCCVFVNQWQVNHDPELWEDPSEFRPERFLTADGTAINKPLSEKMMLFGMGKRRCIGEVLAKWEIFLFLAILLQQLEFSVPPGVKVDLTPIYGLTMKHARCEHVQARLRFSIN
Glucocorticoid receptor (Homo sapiens), sequence (P04150 whole entry, looked up, the tested form may be a part): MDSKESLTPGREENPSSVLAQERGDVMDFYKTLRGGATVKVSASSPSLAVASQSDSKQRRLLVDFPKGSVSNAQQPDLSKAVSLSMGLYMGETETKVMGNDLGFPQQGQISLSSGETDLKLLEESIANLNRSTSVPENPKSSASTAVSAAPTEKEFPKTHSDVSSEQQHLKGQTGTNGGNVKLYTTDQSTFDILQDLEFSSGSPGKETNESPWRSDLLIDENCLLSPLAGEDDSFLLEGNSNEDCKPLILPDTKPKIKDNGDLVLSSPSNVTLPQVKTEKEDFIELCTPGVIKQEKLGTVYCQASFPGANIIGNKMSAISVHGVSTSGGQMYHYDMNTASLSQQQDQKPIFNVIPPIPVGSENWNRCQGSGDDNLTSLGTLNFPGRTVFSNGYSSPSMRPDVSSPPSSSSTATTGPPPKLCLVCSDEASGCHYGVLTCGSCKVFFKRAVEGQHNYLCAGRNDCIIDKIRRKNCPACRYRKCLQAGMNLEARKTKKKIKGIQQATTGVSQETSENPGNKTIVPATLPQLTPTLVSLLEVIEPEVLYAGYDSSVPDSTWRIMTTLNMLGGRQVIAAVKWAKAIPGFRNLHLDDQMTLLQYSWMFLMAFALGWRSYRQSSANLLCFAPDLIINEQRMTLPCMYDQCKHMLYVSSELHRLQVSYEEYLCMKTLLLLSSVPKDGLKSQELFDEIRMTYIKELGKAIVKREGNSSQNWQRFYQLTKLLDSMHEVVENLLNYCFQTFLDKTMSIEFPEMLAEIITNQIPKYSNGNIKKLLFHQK
Lysosomal acid glucosylceramidase (Homo sapiens), sequence (P04062 whole entry, looked up): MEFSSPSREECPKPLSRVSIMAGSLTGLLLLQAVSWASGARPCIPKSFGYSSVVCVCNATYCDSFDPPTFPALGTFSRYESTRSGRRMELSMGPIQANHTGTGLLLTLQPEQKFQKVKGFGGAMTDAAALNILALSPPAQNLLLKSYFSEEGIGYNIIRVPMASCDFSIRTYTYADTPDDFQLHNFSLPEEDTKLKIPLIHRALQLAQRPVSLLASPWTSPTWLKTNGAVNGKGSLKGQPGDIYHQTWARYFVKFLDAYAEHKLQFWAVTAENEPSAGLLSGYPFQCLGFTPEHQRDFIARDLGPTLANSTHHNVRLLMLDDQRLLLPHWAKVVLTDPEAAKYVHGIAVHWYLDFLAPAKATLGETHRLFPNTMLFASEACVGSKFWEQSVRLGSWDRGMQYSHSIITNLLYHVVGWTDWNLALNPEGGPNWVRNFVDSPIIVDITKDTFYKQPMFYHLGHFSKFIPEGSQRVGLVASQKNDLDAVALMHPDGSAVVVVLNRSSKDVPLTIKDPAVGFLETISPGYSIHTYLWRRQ
3',5'-cyclic-AMP phosphodiesterase 4B (Homo sapiens), sequence (Q07343 whole entry, looked up): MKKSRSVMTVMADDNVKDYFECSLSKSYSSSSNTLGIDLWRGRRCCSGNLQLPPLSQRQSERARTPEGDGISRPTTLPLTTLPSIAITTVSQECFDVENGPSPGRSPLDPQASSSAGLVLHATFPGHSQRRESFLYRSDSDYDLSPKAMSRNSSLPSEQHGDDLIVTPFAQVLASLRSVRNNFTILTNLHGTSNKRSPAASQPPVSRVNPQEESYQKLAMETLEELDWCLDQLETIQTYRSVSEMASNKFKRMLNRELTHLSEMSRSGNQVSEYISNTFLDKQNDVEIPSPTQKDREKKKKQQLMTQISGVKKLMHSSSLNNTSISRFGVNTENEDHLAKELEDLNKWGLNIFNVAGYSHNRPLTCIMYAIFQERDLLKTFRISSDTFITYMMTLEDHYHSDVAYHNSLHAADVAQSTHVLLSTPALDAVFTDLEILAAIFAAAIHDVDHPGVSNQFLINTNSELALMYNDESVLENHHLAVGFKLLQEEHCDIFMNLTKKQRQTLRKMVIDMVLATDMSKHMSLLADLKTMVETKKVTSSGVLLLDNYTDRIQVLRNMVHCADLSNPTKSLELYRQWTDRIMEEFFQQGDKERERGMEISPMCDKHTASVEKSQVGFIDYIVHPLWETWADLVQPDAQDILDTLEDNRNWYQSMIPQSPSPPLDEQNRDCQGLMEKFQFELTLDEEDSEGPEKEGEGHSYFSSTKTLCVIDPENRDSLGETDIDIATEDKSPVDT
Cytochrome P450 3A4 (Homo sapiens), sequence (P08684 whole entry, looked up): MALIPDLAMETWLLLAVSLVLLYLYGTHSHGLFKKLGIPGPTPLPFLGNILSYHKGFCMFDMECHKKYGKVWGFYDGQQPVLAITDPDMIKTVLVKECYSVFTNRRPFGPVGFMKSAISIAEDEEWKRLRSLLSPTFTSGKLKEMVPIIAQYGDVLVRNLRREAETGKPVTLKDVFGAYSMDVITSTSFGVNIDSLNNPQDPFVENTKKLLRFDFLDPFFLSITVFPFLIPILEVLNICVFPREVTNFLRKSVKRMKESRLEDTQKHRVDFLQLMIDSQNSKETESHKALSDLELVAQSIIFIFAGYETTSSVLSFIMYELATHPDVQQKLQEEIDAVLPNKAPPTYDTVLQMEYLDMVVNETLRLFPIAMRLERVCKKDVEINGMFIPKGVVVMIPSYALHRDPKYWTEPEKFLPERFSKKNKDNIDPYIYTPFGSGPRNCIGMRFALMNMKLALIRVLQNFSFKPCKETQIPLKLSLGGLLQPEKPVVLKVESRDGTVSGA
Ubiquitin carboxyl-terminal hydrolase 1 (Homo sapiens), sequence (O94782 whole entry, looked up): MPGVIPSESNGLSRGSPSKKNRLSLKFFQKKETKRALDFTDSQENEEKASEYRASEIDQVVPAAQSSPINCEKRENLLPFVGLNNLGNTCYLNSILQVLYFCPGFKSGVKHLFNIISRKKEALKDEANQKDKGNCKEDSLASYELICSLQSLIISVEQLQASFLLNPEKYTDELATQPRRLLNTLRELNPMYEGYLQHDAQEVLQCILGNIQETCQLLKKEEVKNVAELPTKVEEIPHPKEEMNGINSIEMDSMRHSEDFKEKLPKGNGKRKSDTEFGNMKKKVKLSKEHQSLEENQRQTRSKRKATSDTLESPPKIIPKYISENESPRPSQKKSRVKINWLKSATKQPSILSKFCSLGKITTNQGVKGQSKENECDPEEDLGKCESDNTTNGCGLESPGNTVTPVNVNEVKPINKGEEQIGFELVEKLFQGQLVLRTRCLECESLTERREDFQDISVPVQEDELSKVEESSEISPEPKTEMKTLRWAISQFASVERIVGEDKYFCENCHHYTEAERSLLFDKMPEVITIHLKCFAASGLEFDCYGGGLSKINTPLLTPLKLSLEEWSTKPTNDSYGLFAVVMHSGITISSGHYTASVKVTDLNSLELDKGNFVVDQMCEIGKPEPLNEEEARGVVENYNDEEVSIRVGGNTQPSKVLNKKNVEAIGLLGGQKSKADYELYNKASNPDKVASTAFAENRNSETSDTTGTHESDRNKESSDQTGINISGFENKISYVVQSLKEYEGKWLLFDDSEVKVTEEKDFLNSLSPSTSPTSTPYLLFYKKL
Cytochrome P450 2D6 (Homo sapiens), sequence (P10635 whole entry, looked up): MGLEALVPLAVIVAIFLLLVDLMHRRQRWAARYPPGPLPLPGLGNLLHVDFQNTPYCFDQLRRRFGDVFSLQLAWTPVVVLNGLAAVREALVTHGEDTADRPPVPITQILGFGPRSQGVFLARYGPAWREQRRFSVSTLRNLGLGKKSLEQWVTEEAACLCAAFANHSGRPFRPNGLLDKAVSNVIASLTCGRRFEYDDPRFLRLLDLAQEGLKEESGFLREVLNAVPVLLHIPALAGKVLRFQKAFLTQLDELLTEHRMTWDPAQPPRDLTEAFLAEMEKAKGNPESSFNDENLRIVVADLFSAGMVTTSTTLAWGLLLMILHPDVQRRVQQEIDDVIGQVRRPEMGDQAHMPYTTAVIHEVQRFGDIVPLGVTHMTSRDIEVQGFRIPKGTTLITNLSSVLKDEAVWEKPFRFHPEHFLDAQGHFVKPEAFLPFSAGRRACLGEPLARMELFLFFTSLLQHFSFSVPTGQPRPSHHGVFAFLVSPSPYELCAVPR
Cytochrome P450 2C19 (Homo sapiens), sequence (P33261 whole entry, looked up): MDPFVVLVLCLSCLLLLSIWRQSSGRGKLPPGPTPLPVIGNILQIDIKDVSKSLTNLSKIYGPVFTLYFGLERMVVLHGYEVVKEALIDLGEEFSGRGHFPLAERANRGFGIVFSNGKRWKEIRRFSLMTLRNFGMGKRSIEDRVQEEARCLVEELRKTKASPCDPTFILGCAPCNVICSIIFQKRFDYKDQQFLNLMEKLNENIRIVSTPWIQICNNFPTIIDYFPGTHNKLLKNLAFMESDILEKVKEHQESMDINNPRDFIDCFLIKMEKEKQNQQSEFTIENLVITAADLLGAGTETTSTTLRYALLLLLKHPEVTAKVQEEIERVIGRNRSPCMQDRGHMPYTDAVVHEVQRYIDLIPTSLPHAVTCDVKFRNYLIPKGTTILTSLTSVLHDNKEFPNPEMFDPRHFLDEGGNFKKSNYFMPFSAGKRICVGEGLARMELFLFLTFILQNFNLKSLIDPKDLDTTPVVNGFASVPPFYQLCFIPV

Consider `COc1ccc(Oc2ncc3nc(-c4cccs4)c(=O)n(Cc4cccc(OC)c4)c3n2)cc1`, for which the Potency was greater than 11.4 µM in test [1]; greater than 9.22 µM in test [4]; greater than 46 µM in test [5]; 3.98 µM (active) in test [6]; 3.16 µM (active) in test [8]. For the same molecule, the Potency result in [2] and in [7] was “inactive” in each case. Further, the activity change, negative = inhibition in [3] is -5.95%. Also, the result in test [9] was inactive.

As for `COc1ccc(CNc2nc(-c3ccccc3CN(C)C)nc3ccccc23)c(OC)c1`, the Potency was greater than 11.4 µM in [1]; 10 µM (active) in test [2]; greater than 46 µM in test [4]; greater than 46 µM in test [5]; 7.94 µM (active) in [6]. The results for the activity change, negative = inhibition in [3] and in [12] were -28% and 25.6% [at 2.29 µM], respectively. In addition, in test [10], the activity, negative = inhibition was -17.2%. In addition, the Potency entry in test [11], in test [7], in test [13] and in test [15] was “inactive” each time. Also, the outcome in test [14] and in test [9] was inactive.

As for `CCNc1ncc2ncc(=O)n(CCc3ccccc3)c2n1`, the Potency in test [1] is greater than 11.4 µM; in test [2], 1 µM (active); in test [4] it was greater than 9.22 µM; in [5] it was greater than 46 µM; in test [17] it was 0.631 µM (active). In test [3], the activity change, negative = inhibition is 9.34%. Besides, the activity, negative = inhibition in test [10] was -25.4%. In addition, the Potency entry in [11], in test [16] and in test [7] was “inactive” each time. The outcome in test [9] was inactive.

As to `O=S(=O)(c1ccccc1)N1CCC[C@@]2(CCN(C(c3ccccc3)c3ccccc3)C2)C1`, the Potency in test [1] was greater than 11.4 µM; in [5] it was greater than 46 µM; in [6], 3.16 µM (active); in [18], 0.631 µM (active). The Potency entry in test [2], in test [11] and in [7] was “inactive” throughout. Moreover, the activity change, negative = inhibition in test [3] is -29.6%. Moreover, in [9], the outcome was inactive.

As to `COc1ccc(-n2c(=O)c(-c3ccc(Cl)cc3)nc3cnc(N4CCOCC4)nc32)cc1`, the Potency in test [1] is greater than 11.4 µM; in test [2], 15.8 µM (active); in test [4], greater than 9.22 µM; in [5], greater than 46 µM; in [8], 0.631 µM (active). In addition, the activity change, negative = inhibition in [3] was 23.6%. Also, in test [10], the activity, negative = inhibition is 88.4% [activator] (active). Further, the Potency entry in test [11] and in test [16] was “inactive” in each case. Moreover, the result in test [9] was inactive.

`O=C(Oc1ccccc1)N1CCC[C@@]2(CCN(c3ccccc3)C2)C1`: the Potency in test [1] is greater than 11.4 µM. Besides, in [19], the activity change, negative = inhibition was -15.6%. Moreover, the activity, negative = inhibition in test [10] was -1.51%. For the same molecule, the Potency entry in test [11] and in [16] was “inactive” in each case. The outcome in test [9] was inactive.

The record behind these values is PubChem BioAssay (NCATS).
